High-throughput results as filed in PubChem BioAssay.
USP28 inh – inhibitors of human USP28 deubiquitinase | Q96RU2 | purified USP28, Ub-rhodamine cleavage fluorescence, 30 min | inhibition, % at 25 µM | hit rate 3% among 47,000
Target sequence (Q96RU2 whole entry, looked up): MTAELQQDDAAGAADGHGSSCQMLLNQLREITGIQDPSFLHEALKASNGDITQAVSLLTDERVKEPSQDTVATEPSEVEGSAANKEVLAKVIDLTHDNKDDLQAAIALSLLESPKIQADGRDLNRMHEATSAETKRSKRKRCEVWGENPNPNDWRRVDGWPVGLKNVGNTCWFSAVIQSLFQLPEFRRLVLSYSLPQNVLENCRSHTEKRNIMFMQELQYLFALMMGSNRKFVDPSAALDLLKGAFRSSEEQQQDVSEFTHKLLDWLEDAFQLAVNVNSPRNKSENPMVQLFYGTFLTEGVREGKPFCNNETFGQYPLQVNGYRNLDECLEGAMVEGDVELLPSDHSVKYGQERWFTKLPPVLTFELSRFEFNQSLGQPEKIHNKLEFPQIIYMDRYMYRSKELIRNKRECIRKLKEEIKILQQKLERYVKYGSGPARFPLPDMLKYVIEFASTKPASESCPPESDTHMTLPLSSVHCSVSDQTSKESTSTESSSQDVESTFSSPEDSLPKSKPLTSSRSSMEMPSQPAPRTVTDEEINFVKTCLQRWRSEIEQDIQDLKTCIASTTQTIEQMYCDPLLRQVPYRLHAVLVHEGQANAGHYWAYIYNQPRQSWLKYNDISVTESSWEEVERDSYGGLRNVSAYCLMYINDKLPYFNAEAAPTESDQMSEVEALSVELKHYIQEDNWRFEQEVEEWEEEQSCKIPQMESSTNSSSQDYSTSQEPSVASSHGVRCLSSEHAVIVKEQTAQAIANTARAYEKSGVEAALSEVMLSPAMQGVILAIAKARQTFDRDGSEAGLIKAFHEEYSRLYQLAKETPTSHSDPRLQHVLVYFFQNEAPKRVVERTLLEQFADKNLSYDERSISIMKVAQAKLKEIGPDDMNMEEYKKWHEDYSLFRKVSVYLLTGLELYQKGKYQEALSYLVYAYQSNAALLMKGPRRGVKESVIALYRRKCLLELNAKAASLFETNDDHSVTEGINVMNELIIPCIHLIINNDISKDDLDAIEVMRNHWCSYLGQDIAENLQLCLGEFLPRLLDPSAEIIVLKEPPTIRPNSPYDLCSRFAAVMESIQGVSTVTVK
OTUD3 block – blocks human OTUD3 ubiquitin-rhodamine cleavage; inhibition, % at 25 µM; purified OTUD3, Ub-rhodamine fluorescence, 2 h; hit rate 0.7% among 47,000
Starred values were filed as active, the others as inactive; nt = no result given. Hits are enriched below; roughly 3.3% of the tested compounds scored in any of these assays. Rule as the data show it: active = inhibition above about 30%; inactive = the rest.

SMILES | USP28 inh | OTUD3 block
C[C@@H]1CC[C@H]2C(C)(C)[C@H](O)CC[C@]2(C)[C@@]12Cc1c(O)cc3c(c1O2)CNC3=O | -12 | -14
Cc1cnc(C2COCCN2C(=O)c2c(C)oc3c2CCCC3)[nH]1 (configuration not stated) | 0 | -7
Cc1nc(-c2cccc(S(=O)(=O)NCc3ccc(F)cc3)c2)no1 | 6 | 4
O=C(Nc1ccc(S(=O)(=O)NC2=NCCCCC2)cc1)c1ccccc1 | -15 | -15
O=C(c1ccccc1)c1c(-c2ccccc2)oc2ccc(NS(=O)(=O)c3ccc(Cl)cc3)cc12 | 25 | 10
CCN1CC2(CC1=O)CN(C(=O)NC(C)C)CCN(S(=O)(=O)Cc1ccccc1)C2 (configuration not stated) | 15 | 22
CN1CCN(Cc2ccc(S(C)(=O)=O)cc2)CC1c1ccccc1 (configuration not stated) | 1 | 8
CCOC(=O)c1cccc(NC(=O)Nc2cccn3nc(C)nc23)c1 | 83* | -4
CCOc1ccc(CCNC(=O)CCC(=O)Nc2ccc3nc(N4CCN(C)CC4)cc(C)c3c2)cc1OCC | 11 | 10
CN(C)c1ccc(CNC(=O)c2nnc(C(=O)Nc3ccccc3)s2)cc1 | 7 | -2
COc1ccc(-c2ocnc2C(=O)Nc2ccccc2F)cc1OC | 27 | 37*
Cc1nccn1-c1cc(N2CCC3(CC2)OCCO3)nc2ccnn12 | -19 | -13
COc1ccccc1/C=C/c1nc(-c2ccc3oc(C)nc3c2)no1 | 17 | 12
O=C(CSc1ccc2nnc(CCNS(=O)(=O)c3ccccc3)n2n1)N1CCCc2ccccc21 | -1 | -7
Cc1cnnn1-c1ccc(C(=O)Nc2ccccc2F)cc1 | 12 | 10
CCC(=O)Nc1ccc2c(c1)nc(CSc1nccc(C)n1)n2CC | 92* | -2
O=C(NC1CCCC1)c1cccc(-c2ccc(N3CCCC3)nc2)c1 | -3 | -19
COc1cc(NC(=O)COC(=O)Cn2cnc3ccccc32)cc(OC)c1 | 51* | -3
Cn1ccc2c(cc(C(=O)NCc3ccccc3F)n2C)c1=O | 17 | 2
CC(CCc1ccccc1)NC(=O)CSc1ncnc2nc[nH]c12 (configuration not stated) | nt | 2
O=C(COc1cccc(-n2cnnn2)c1)Nc1ccc2c(c1)OCCO2 | 50* | 3
O=C(NCc1ccccc1CN1CCCC1)c1cccc2cccnc12 | 37* | -12
O=C(c1ccccc1)N1CCC2(C1)Nc1cccnc1NC2=NCc1ccccc1 (configuration not stated) | -216 | -200
CCn1ccc2c(cc(C(=O)Nc3cccc(OC)c3)n2C)c1=O | 83* | 8
c1ccc(-c2cn(-c3ccccc3)c3ncnc(NC4CC4)c23)cc1 | 35* | -14
SMILES | USP28 inh | OTUD3 block
CN1[C@@H](CCC(=O)Nc2ccccc2)CNC(=O)[C@H]2NCC[C@H]21 | 14 | 14
CCC(=O)Nc1cccnc1-c1ccc(C(=O)Nc2ccc(C)cc2C)cc1 | 26 | -6
COc1ccccc1CN(C(=O)c1ccco1)C(C(=O)NC1CCCC1)c1ccc(C(C)C)cc1 (configuration not stated) | 10 | 12
COc1cccc(C(=O)Oc2ccc3c(=O)c(-c4ccc(OC)c(OC)c4)coc3c2)c1 | -4 | -6
O=C(NCCc1c[nH]c2ccc(F)cc12)c1ccccn1 | 4 | 0
COc1cccc(NC(=O)c2ccc(SCCN3CCOCC3)nc2)c1 | 40* | -6
O=C(OCc1c(F)cccc1Cl)c1c2c(nc3ccccc13)CCC2 | 34* | 25
CNC1CCc2cc(OC)c(OC)c(OC)c2-c2ccc(NCc3ccccc3OC)c(=O)cc21 (configuration not stated) | -6 | -17
O=C1NC2(CCC(=O)N(CC(=O)N3CCN(c4ccccn4)CC3)CC2)Nc2ccccc21 (configuration not stated) | -6 | 2
CC(C)(C)OC(=O)NCc1ccc(C(=O)Nc2ccc(CN3CCOCC3)cc2)cc1 | -9 | -9
O=C(c1cc(-c2ccc(Cl)cc2)n[nH]1)N1CCN(c2ccc(N3CCOCC3)nn2)CC1 | 14 | 3
CCOC(=O)c1ccc(NC(=O)C[n+]2cc(-c3ccc(Cl)cc3)n3c2CCC3)cc1 | 35* | 24
COc1ccc(C(=O)OCC(=O)N2CCC(Cc3ccccc3)CC2)cc1[N+](=O)[O-] | 36* | 7
CCOc1c(C)cc(S(=O)(=O)Nc2ccc3c(c2)N(C(C)=O)CC3)cc1C | nt | -7
CC(=O)Nc1ccc(NC(=O)c2ccc(N3C(=O)N4CCc5c([nH]c6ccccc56)[C@@]4(C)C3=O)cc2)cc1 | 31* | -20
COc1ccc(Nc2nc(NCc3ccccc3)c3nccnc3n2)cc1 | 37* | -14
CCN1CCN(c2ccc(C(=O)OC)cc2NC(=O)COc2cc(C)ccc2C(C)C)CC1 | -14 | -1
